# Measured values as given in PMC11006913.
# Positions count from the first letter of the chain named.
# Legend:
# Experiment in all cases: PBM; 200 nM protein, PBS
# Settings in all cases: dsDNA, one strand shown
# VENTX [1] = target: T1, VENTX (Homo sapiens, UniProt O95231 78-163, R121Q)
# T1 sequence: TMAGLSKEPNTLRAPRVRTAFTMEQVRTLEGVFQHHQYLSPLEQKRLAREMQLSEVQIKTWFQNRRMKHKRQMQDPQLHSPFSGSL
# HOXA4 [2] = target: HOXA4 (Homo sapiens, UniProt Q00056 201-287, W262R)
# VENTX [3] = target: T2, VENTX (Homo sapiens, UniProt O95231 78-163)
# T2 sequence: T1 sequence with Q44R
# VENTX [4] = target: T3, VENTX (Homo sapiens, UniProt O95231 78-163, Y115F)
# T3 sequence: T1 sequence with Y38F, Q44R
# HOXA4 [5] = target: HOXA4 (Homo sapiens, UniProt Q00056 201-287, R217L)
# Sequence of HOXA4 (Homo sapiens, UniProt Q00056 201-287, R217L) (Q00056 201-287 R217L): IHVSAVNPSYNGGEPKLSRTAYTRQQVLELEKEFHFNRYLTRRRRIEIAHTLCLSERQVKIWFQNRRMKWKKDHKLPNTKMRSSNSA
# HOXA4 [6] = target: HOXA4 (Homo sapiens, UniProt Q00056 201-287)
# Sequence of HOXA4 (Homo sapiens, UniProt Q00056 201-287) (Q00056 201-287): as the sequence (Q00056 201-287 R217L) above, with L17R counted along it
# HOXA4 [7] = target: HOXA4 (Homo sapiens, UniProt Q00056 201-287, W262F)
# Sequence of HOXA4 (Homo sapiens, UniProt Q00056 201-287, W262F) (Q00056 201-287 W262F): as the sequence (Q00056 201-287 R217L) above, with L17R, W62F counted along it
# HOXC9 [8] = target: HOXC9 (Homo sapiens, UniProt P31274 178-260, K195R)
# Sequence of HOXC9 (Homo sapiens, UniProt P31274 178-260, K195R) (P31274 178-260 K195R): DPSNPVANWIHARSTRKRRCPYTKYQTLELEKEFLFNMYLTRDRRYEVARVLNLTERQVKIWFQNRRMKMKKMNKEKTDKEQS
# HOXC9 [9] = target: HOXC9 (Homo sapiens, UniProt P31274 178-260)
# Sequence of HOXC9 (Homo sapiens, UniProt P31274 178-260) (P31274 178-260): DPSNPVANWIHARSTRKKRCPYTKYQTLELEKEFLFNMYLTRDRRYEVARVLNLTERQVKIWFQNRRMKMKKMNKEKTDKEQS
# PITX2 = PITX2 (Homo sapiens, UniProt Q99697 72-157)
# HOXC9 [10] = target: HOXC9 (Homo sapiens, UniProt P31274 178-260, R193K)
# Sequence of HOXC9 (Homo sapiens, UniProt P31274 178-260, R193K) (P31274 178-260 R193K): as the sequence (P31274 178-260) above, with R16K counted along it
# HOXC9 [11] = target: HOXC9 (Homo sapiens, UniProt P31274 178-260, R222W)
# Sequence of HOXC9 (Homo sapiens, UniProt P31274 178-260, R222W) (P31274 178-260 R222W): as the sequence (P31274 178-260) above, with R45W counted along it
# VAX1 [12] = target: VAX1 (Homo sapiens, UniProt Q5SQQ9 86-172)
# Sequence of VAX1 (Homo sapiens, UniProt Q5SQQ9 86-172) (Q5SQQ9 86-172): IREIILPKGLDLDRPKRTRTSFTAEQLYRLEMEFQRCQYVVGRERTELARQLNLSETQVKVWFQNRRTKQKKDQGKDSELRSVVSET
# VAX1 [13] = target: VAX1 (Homo sapiens, UniProt Q5SQQ9 86-172, T142I)
# Sequence of VAX1 (Homo sapiens, UniProt Q5SQQ9 86-172, T142I) (Q5SQQ9 86-172 T142I): as the sequence (Q5SQQ9 86-172) above, with T57I counted along it
# VAX1 [14] = target: VAX1 (Homo sapiens, UniProt Q5SQQ9 86-172, K157R)
# Sequence of VAX1 (Homo sapiens, UniProt Q5SQQ9 86-172, K157R) (Q5SQQ9 86-172 K157R): as the sequence (Q5SQQ9 86-172) above, with K72R counted along it
# SIX6 [15] = target: T4, SIX6 (Homo sapiens, UniProt O95475 114-200, L167I)
# T4 sequence: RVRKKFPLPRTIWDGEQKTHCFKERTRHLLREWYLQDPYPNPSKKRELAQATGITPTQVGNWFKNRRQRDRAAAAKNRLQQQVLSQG
# SIX6 [16] = target: T5, SIX6 (Homo sapiens, UniProt O95475 114-200, L143V)
# T5 sequence: T4 sequence with L30V, I54L
# SIX6 [17] = target: T6, SIX6 (Homo sapiens, UniProt O95475 114-200, H141N)
# T6 sequence: T4 sequence with H28N, I54L
# SIX6 [18] = target: T7, SIX6 (Homo sapiens, UniProt O95475 114-200, T165P)
# T7 sequence: T4 sequence with T52P, I54L
# SIX6 [19] = target: T8, SIX6 (Homo sapiens, UniProt O95475 114-200, L167M)
# T8 sequence: T4 sequence with I54M
# SIX6 [20] = target: T9, SIX6 (Homo sapiens, UniProt O95475 114-200, L143M)
# T9 sequence: T4 sequence with L30M, I54L
# SIX6 [21] = target: T10, SIX6 (Homo sapiens, UniProt O95475 114-200, L143I)
# T10 sequence: T4 sequence with L30I, I54L
# SIX6 [22] = target: T11, SIX6 (Homo sapiens, UniProt O95475 114-200, T165G)
# T11 sequence: T4 sequence with T52G, I54L
# SIX6 [23] = target: T12, SIX6 (Homo sapiens, UniProt O95475 114-200, T139Q)
# T12 sequence: T4 sequence with T26Q, I54L
# SIX6 [24] = target: T13, SIX6 (Homo sapiens, UniProt O95475 114-200, T165A)
# T13 sequence: T4 sequence with T52A, I54L
# SIX6 [25] = target: T14, SIX6 (Homo sapiens, UniProt O95475 114-200, L167V)
# T14 sequence: T4 sequence with I54V
# SIX6 [26] = target: T15, SIX6 (Homo sapiens, UniProt O95475 114-200)
# T15 sequence: T4 sequence with I54L
# SIX6 [27] = target: T16, SIX6 (Homo sapiens, UniProt O95475 114-200, T165I)
# T16 sequence: T4 sequence with T52I, I54L
# Sequence of HOXA4 (Homo sapiens, UniProt Q00056 201-287, W262R) (Q00056 201-287 W262R): as the sequence (Q00056 201-287 R217L) above, with L17R, W62R counted along it
sequence,measurement,setting,value
CCAGGGCC,binding signal,VENTX [1],"8.11 upbm affinity estimate (log intensity, higher = more binding, comparable within an allelic series)"
same,binding signal,HOXA4 [2],"9.65 upbm affinity estimate (log intensity, higher = more binding, comparable within an allelic series)"
same,binding signal,VENTX [3],"8.27 upbm affinity estimate (log intensity, higher = more binding, comparable within an allelic series)"
same,binding signal,VENTX [4],"8.19 upbm affinity estimate (log intensity, higher = more binding, comparable within an allelic series)"
same,binding signal,HOXA4 [5],"9.71 upbm affinity estimate (log intensity, higher = more binding, comparable within an allelic series)"
same,binding signal,HOXA4 [6],"9.79 upbm affinity estimate (log intensity, higher = more binding, comparable within an allelic series)"
same,binding signal,HOXA4 [7],"9.73 upbm affinity estimate (log intensity, higher = more binding, comparable within an allelic series)"
CGGGCACG,binding signal,VENTX [1],"7.97 upbm affinity estimate (log intensity, higher = more binding, comparable within an allelic series)"
same,binding signal,HOXC9 [8],"9.61 upbm affinity estimate (log intensity, higher = more binding, comparable within an allelic series)"
same,binding signal,VENTX [3],"7.98 upbm affinity estimate (log intensity, higher = more binding, comparable within an allelic series)"
same,binding signal,VENTX [4],"8.07 upbm affinity estimate (log intensity, higher = more binding, comparable within an allelic series)"
same,binding signal,HOXC9 [9],"9.57 upbm affinity estimate (log intensity, higher = more binding, comparable within an allelic series)"
same,binding signal,PITX2,"8.22 upbm affinity estimate (log intensity, higher = more binding, comparable within an allelic series)"
same,binding signal,HOXC9 [10],"9.49 upbm affinity estimate (log intensity, higher = more binding, comparable within an allelic series)"
same,binding signal,HOXC9 [11],"9.66 upbm affinity estimate (log intensity, higher = more binding, comparable within an allelic series)"
AAGTAAAC,binding signal,VENTX [1],"9.37 upbm affinity estimate (log intensity, higher = more binding, comparable within an allelic series)"
same,binding signal,VENTX [3],"9.73 upbm affinity estimate (log intensity, higher = more binding, comparable within an allelic series)"
GGCACCAC,binding signal,VENTX [1],"8.11 upbm affinity estimate (log intensity, higher = more binding, comparable within an allelic series)"
same,binding signal,HOXC9 [8],"9.65 upbm affinity estimate (log intensity, higher = more binding, comparable within an allelic series)"
same,binding signal,VENTX [3],"8.1 upbm affinity estimate (log intensity, higher = more binding, comparable within an allelic series)"
same,binding signal,VENTX [4],"8.09 upbm affinity estimate (log intensity, higher = more binding, comparable within an allelic series)"
same,binding signal,HOXC9 [9],"9.66 upbm affinity estimate (log intensity, higher = more binding, comparable within an allelic series)"
same,binding signal,HOXC9 [10],"9.65 upbm affinity estimate (log intensity, higher = more binding, comparable within an allelic series)"
same,binding signal,HOXC9 [11],"9.76 upbm affinity estimate (log intensity, higher = more binding, comparable within an allelic series)"
CCGGGAGG,binding signal,VENTX [1],"8.1 upbm affinity estimate (log intensity, higher = more binding, comparable within an allelic series)"
same,binding signal,HOXC9 [8],"9.54 upbm affinity estimate (log intensity, higher = more binding, comparable within an allelic series)"
same,binding signal,VENTX [3],"7.94 upbm affinity estimate (log intensity, higher = more binding, comparable within an allelic series)"
same,binding signal,VENTX [4],"8.13 upbm affinity estimate (log intensity, higher = more binding, comparable within an allelic series)"
same,binding signal,HOXC9 [9],"9.63 upbm affinity estimate (log intensity, higher = more binding, comparable within an allelic series)"
same,binding signal,HOXC9 [10],"9.49 upbm affinity estimate (log intensity, higher = more binding, comparable within an allelic series)"
same,binding signal,VAX1 [12],"7.03 upbm affinity estimate (log intensity, higher = more binding, comparable within an allelic series)"
same,binding signal,HOXC9 [11],"9.7 upbm affinity estimate (log intensity, higher = more binding, comparable within an allelic series)"
same,binding signal,VAX1 [13],"7.12 upbm affinity estimate (log intensity, higher = more binding, comparable within an allelic series)"
same,binding signal,VAX1 [14],"7.11 upbm affinity estimate (log intensity, higher = more binding, comparable within an allelic series)"
AATGATAC,binding signal,VENTX [1],"9.95 upbm affinity estimate (log intensity, higher = more binding, comparable within an allelic series)"
same,binding signal,SIX6 [15],"11.5 upbm affinity estimate (log intensity, higher = more binding, comparable within an allelic series)"
same,binding signal,VENTX [3],"10.2 upbm affinity estimate (log intensity, higher = more binding, comparable within an allelic series)"
same,binding signal,SIX6 [16],"10.6 upbm affinity estimate (log intensity, higher = more binding, comparable within an allelic series)"
same,binding signal,SIX6 [17],"11.5 upbm affinity estimate (log intensity, higher = more binding, comparable within an allelic series)"
same,binding signal,SIX6 [18],"10.1 upbm affinity estimate (log intensity, higher = more binding, comparable within an allelic series)"
same,binding signal,VENTX [4],"9.98 upbm affinity estimate (log intensity, higher = more binding, comparable within an allelic series)"
same,binding signal,SIX6 [19],"11 upbm affinity estimate (log intensity, higher = more binding, comparable within an allelic series)"
same,binding signal,SIX6 [20],"11.3 upbm affinity estimate (log intensity, higher = more binding, comparable within an allelic series)"
same,binding signal,SIX6 [21],"10.6 upbm affinity estimate (log intensity, higher = more binding, comparable within an allelic series)"
same,binding signal,SIX6 [22],"11.5 upbm affinity estimate (log intensity, higher = more binding, comparable within an allelic series)"
same,binding signal,SIX6 [23],"11.3 upbm affinity estimate (log intensity, higher = more binding, comparable within an allelic series)"
same,binding signal,SIX6 [24],"11.4 upbm affinity estimate (log intensity, higher = more binding, comparable within an allelic series)"
same,binding signal,SIX6 [25],"11.3 upbm affinity estimate (log intensity, higher = more binding, comparable within an allelic series)"
same,binding signal,SIX6 [26],"11.2 upbm affinity estimate (log intensity, higher = more binding, comparable within an allelic series)"
same,binding signal,SIX6 [27],"11.3 upbm affinity estimate (log intensity, higher = more binding, comparable within an allelic series)"
